High-throughput results: PubChem BioAssay, The Scripps Research Institute Molecular Screening Center
Compounds with a hit are over-represented: about 3.5% of the library has one in this group of screens.
FBW7 activator – human FBW7 E3 ligase activation, primary screen; hit rate 0.13% among 650,000; normalized activity (activation), % at 26.1 µM; AlphaScreen FBW7–phospho-cyclin E peptide binding, activator screen; AID 1259310; Q969H0; in the data active = normalized activity above about 1.9%;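 also: purified mutant Fbw7 with reduced substrate affinity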
Target sequence (Q969H0 whole entry, looked up): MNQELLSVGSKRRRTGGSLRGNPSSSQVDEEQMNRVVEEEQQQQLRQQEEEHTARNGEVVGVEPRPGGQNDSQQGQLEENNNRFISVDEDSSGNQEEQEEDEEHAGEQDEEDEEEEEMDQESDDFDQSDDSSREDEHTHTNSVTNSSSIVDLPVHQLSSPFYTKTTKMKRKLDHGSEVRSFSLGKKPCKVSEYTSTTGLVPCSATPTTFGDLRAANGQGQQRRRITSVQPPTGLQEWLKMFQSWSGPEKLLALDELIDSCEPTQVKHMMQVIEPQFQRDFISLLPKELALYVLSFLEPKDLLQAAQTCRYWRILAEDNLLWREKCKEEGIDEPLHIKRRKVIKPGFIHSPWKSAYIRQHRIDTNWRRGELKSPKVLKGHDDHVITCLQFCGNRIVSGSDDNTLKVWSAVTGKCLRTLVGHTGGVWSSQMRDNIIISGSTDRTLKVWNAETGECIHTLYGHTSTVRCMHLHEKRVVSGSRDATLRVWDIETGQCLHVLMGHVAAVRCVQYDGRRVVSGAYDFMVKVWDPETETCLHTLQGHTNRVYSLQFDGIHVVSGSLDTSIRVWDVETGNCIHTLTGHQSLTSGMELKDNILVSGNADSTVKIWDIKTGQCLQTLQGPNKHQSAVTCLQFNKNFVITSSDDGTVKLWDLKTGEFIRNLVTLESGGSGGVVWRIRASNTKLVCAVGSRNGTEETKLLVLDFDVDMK
MITF inh – human MITF inhibition, primary screen | O75030 | AlphaScreen MITF homodimerization, bead proximity signal | inhibition, % at 2.6 µM | hit rate 0.91% among 650,000 | AID 1259374; in the data active = inhibition above about 50%;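 also: 0% = vehicle wells with protein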
GPR151 activ – activators of human GPR151 | hit rate 1% among 650,000 | PathHunter beta-arrestin GPR151 cells, luminescence | activation, % at 11.2 µM | AID 1508602; in the data active = activation above about 4.9%;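 also: 0% = median of compound wells and 100% = cells with positive control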
TEAD-YAP block – TEAD-YAP interaction inhibition | inhibition, % at 9.12 µM | hit rate 1.4% among 640,000 | HEK-TIYL cells, TEAD-Gal4/YAP UAS-luciferase luminescence; in the data active = inhibition above about 32%;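 also: 0% = median of test compound wells and 100% = reference inhibitor wells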
Numbers without * were called inactive.

SMILES	FBW7 activator	MITF inh	GPR151 activ	TEAD-YAP block
O=C(COc1ccccc1F)N1N=CCC1(O)C(F)(F)F (stereo unspecified)	0	-12	0	-3
COc1cc(C=O)ccc1OCc1cccc(C(=O)O)c1	0	-4	5	71*
CN(C)c1cccc(Nc2nc(NC3CC3)c3ncn(-c4ccsc4)c3n2)c1	0	0	0	33*
C=CCNC(=O)C(=O)Nc1nccs1	0	-4	1	8
Cc1cc(-c2cccc3[nH]c(C(F)(F)F)nc23)nn1C(=O)c1cccnc1	0	-1	3	63*
CC1CN2C(=O)Cc3c(S(=O)(=O)NCc4cccs4)ccc(c32)S1 (stereo unspecified)	0	9	-1	8
COc1cccc(/C=C2/Sc3ccc(C(=O)NC4CCCC4)cc3NC2=O)c1	0	0	0	-3
O=C(CCNS(=O)(=O)c1cccc2nonc12)NC1CCCc2ccccc21 (stereo unspecified)	0	5	1	-3
CN1C(=O)c2ccc(NC(=O)c3cccc4ccccc34)cc2C1=O	0	-18	3	-15
CCN(CC)C(=O)C1CCCN(c2nc(NCc3cccnc3)c3ncn(-c4ccccc4)c3n2)C1 (stereo unspecified)	0	13	-2	22
COC(=O)c1cn(NC(=O)c2cc([N+](=O)[O-])ccc2F)c(=O)c2ccccc12	0	-8	0	87*
CN(C)CCNc1ccnc2c(-c3cccc(C(N)=O)c3)cnn12	0	3	-1	57*
CCN(CC)CCNc1cc(C)nc2c1C(=O)C(=O)C=C2N1CCCCC1	0	9	0	94*
O=c1c2c3c(sc2[nH]c(=S)n1CCCN1CCOCC1)SCCC3	0	16	-1	2
C=CCn1c(-c2ccc(C)cc2)csc1=Nc1ccc(NC(C)=O)cc1	0	27	-1	50*
Cc1ccc(NC(=O)C(F)(F)F)cc1C	0	3	-1	8
COc1cc(C(=O)NC(=S)Nc2cccnc2)cc(OC)c1OC	1	7	0	9
CCOC(=O)C(CC(C)C)N(Cc1ccccc1C)S(=O)(=O)c1ccc(Br)cc1 (stereo unspecified)	0	-6	-2	-5
CCC(NS(=O)(=O)c1ccc(OC)cc1)C(=O)N1CCC2(CC1)OCCO2 (stereo unspecified)	0	-2	0	8
Cc1cccc(-n2ncc3c(N4CCN(c5ccc(Cl)c(Cl)c5)CC4)ncnc32)c1	0	-1	-1	3
Nc1ccc2nc(N)sc2c1	0	12	-2	2
CCOc1ccc2[nH]c3nc(=S)[nH]nc3c2c1	1	8	-1	-18
Cc1noc(C)c1C(=O)N1CCN(Cc2ccccc2F)C[C@@H]1C(C)C	0	15	4	-16
O=C(c1ccc(S(=O)(=O)c2cccc(Cl)c2)c([N+](=O)[O-])c1)N1CCN(c2ccc(F)cc2)CC1	0	8	1	1
Cc1nc2ccccn2c1C(=O)N/N=C/c1ccc(O)c(O)c1O	0	76*	0	8
SMILES	FBW7 activator	MITF inh	GPR151 activ	TEAD-YAP block
COC(CNc1cc(-c2ccccc2)nc(-c2ccccn2)n1)OC	-1	12	1	48*
O=C1CSC(c2ccc([N+](=O)[O-])cc2)N1c1ccccc1F (stereo unspecified)	0	6	-1	13
COc1ccc(CCc2nnc(CCC(=O)NCCc3ccco3)o2)cc1	0	7	-2	-12
O=C(c1cc2c(s1)CCC2)N1CCC(c2ccncc2)CC1	0	17	-1	33*
N#Cc1sc2nccc(Nc3ccccc3)c2c1N	0	6	0	34*
CCOC(=O)C1=C(C)NC(SCC(N)=O)=C(C#N)C1c1cccc([N+](=O)[O-])c1 (stereo unspecified)	0	5	0	49*
Cc1ccc(-n2[nH]c(=O)c(-c3ccccn3)c2C)cc1	0	7	-5	52*
CCOC(=O)c1ccc(N2N=C(C(F)(F)F)/C(=C/C=C/c3ccco3)C2=O)cc1	0	64*	0	3
CCc1ccccc1N(CC(=O)Nc1ccccc1C)S(C)(=O)=O	0	-16	3	2
Cc1ccnc(NC(c2ccsc2)c2ccc3cccnc3c2O)c1 (stereo unspecified)	0	62*	0	89*
O=C(Cc1n[nH]c(=O)c2ccccc12)OCC(=O)c1ccc2c(c1)OCCO2	0	3	-2	50*
O=S(=O)(c1ccc2ccccc2c1)N1CCCc2ccccc21	0	-7	0	55*
CCOc1ccc(/C=C2/N=C(c3ccc(OC)c(Br)c3)OC2=O)cc1	0	-3	1	-1
CCOc1cccc(OCCn2ccnc2)c1	0	43	0	2
OC1CCN(c2ccc(Nc3nccc(-c4cc(F)cc(N5CCOCC5)c4)n3)cc2)CC1	0	10	1	48*
COc1ccccc1-c1ccc(=O)n(CC(=O)Nc2cccc(C(C)=O)c2)n1	0	-13	0	-6
CC(=O)c1ccc(-c2ccc(/C=C(\C#N)C(N)=S)o2)cc1	0	-12	0	0
CCC(=O)NC(c1ccco1)c1ccc2cccnc2c1O (stereo unspecified)	-2	70*	-2	27
COc1cccc(-c2nnc3sc(NC(=O)c4cccc(C)c4)nn23)c1	0	4	2	-11
CC[C@]1(O)CC2CN(CCc3c([nH]c4ccccc34)[C@@](C(=O)OC)(c3cc4c(cc3OC)N(C)[C@H]3[C@@](O)(C(N)=O)[C@H](O)[C@]5(CC)C=CCN6CC[C@]43[C@@H]65)C2)C1 (stereo partly specified)	0	-12	-3	47*
COc1ccc(C)cc1S(=O)(=O)N(C)CC(=O)Nc1ccccc1F	0	-2	3	-1
CCC(=O)N1CCN=C1SCc1cccc(Cl)c1	0	-5	-1	-3
COc1ccc(-c2cc(NCc3cccc(C(F)(F)F)c3)nc(N)n2)cn1	0	1	4	46*
CCOc1ccccc1C1CC(=O)NC2=C1C(=O)CCC2 (stereo unspecified)	0	21	0	40*
CCOc1ccc2[nH]c(=O)c(CN(Cc3cccnc3)S(=O)(=O)c3ccccc3)cc2c1	0	3	0	41*
SMILES	FBW7 activator	MITF inh	GPR151 activ	TEAD-YAP block
FC(F)(F)c1cccc(CNc2nc(Nc3nccc4ccccc34)nc3c2ncn3-c2ccsc2)c1	0	-3	1	32*
CCCc1cc(N2CCN(c3ccc(OC)cc3)CC2)n2cnnc2n1	0	-5	0	42*
COc1ccc(C(=O)NC(=S)Nc2cccc(C(=O)O)c2)cc1	0	-1	2	61*
CCOC(=O)CCN(Cc1ccccc1Cl)S(=O)(=O)c1ccc(Cl)cc1	0	-5	2	-4
COc1cncc(-c2cnn3ccc(Nc4ccc(N5CCOCC5)cc4)nc23)c1	0	7	0	39*
c1cncc(CNc2nc(Nc3nccc4ccccc34)nc3c2ncn3-c2ccsc2)c1	0	33	0	59*
COc1ccc(C2Nc3ccccc3NC3=C2C(=O)NC3)cc1 (stereo unspecified)	0	9	-2	-61
Cc1ccc(-n2c(C)cc(/C=C3/SC(=Nc4cc(C)cc(C)c4)NC3=O)c2C)cc1	0	2	0	0
Cc1ccc(/C=C2/N=C(c3cc(I)ccc3Cl)SC2=O)o1	0	8	-1	-6
